MenB inh = Mtb MenB enzyme inhibition; P9WNP5; MenB enzyme assay, absorbance read-out; inhibition, % (concentration not given with the values); hit rate 0.43% among 100,000; AID 540299; in the data active = inhibition above about 21%, passing the limit was not always enough
Target sequence (P9WNP5 whole entry, looked up): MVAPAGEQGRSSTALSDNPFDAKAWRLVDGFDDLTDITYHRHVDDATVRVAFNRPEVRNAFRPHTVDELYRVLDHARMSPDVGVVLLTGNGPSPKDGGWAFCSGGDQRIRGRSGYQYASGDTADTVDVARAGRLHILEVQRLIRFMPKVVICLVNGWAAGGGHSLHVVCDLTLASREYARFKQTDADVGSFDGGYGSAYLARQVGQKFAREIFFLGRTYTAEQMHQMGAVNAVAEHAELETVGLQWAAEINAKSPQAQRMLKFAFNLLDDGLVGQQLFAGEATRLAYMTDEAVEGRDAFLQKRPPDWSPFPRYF
MbtI inh = inhibitors of Mycobacterium tuberculosis siderophore enzyme MbtI; P9WFX0; purified MbtI enzyme, fluorescence intensity read-out; inhibition, % (no concentration beside the values); hit rate 0.89% among 100,000; in the data active = inhibition mostly above about 56%, no sharp cut-off; inactive = mostly below about 77%
AID504770 = E. coli YBA685 growth inhibition, screen for V. cholerae RctB inhibitors. E. coli YBA685 rctB-dependent plasmid, OD600 growth, 3 h; stronger effect = lower value. z-score (no concentration beside the values). hit rate 0.27% among 130,000; in the data active = z-score below about -2, passing the limit was not always enough
PV pol inh = inhibitors of poliovirus RNA polymerase binding and polymerization; % elongation, % (compound at 16.7 µg/mL); poliovirus polymerase elongation, fluorescence polarization; stronger effect = lower value; hit rate 0.66% among 150,000; AID 588519; in the data active = % elongation below about 90%
An asterisk follows results filed as active; . = no result given. In the library only some 1.4% were active in any assay of this set; here they are far more common.

SMILES | MenB inh | MbtI inh | AID504770 | PV pol inh
CC1(C)C(=O)NCCN1C(=O)CCC(=O)O | 31* | -2 | -0.35 | 100
CC(C)C(NC(=O)c1ccc(F)cc1)C(=O)O (stereo not drawn) | . | . | -0.15 | .
CCOC(=O)c1c(N)sc(C)c1C | . | . | -1.1 | .
CC(C)NC(=O)CSc1nc2ccccc2s1 | -31 | 30 | 1.8 | 105
CN1C=C(c2ccccc2)N(c2ccccc2)C1 | -26 | . | 1.5 | 67*
CC1CN(Cn2c(=S)oc3ccccc32)CC(C)O1 (stereo not drawn) | -28 | 60 | -0.9 | 90*
CCCN(CCC)CCNC(=O)c1cc2c(-c3ccc(Cl)cc3)nn(C)c2s1 | . | . | . | 96
Cc1cc(C)nc(SCCSc2nc(C)cc(C)n2)n1 | 34* | -11 | 0.25 | 100
Oc1ccccc1OCc1nc2ccccc2s1 | . | 52* | 0 | 102
COc1ccc(CN2COc3ccc4c(oc(=O)c5ccccc54)c3C2)cc1OC | . | . | . | 100
CCOC(=O)c1cc(-c2ccccn2)nc2c1c(=O)n(CC(=O)OC)c(=O)n2Cc1ccccc1 | -15 | 10 | -0.65 | 81*
CSc1ccc(CCNC(=O)CCc2c(C)nc3c4cccnc4nn3c2C)cc1 | . | . | . | 14*
O=C(NC1CCN(Cc2ccccc2)CC1)c1ccc(Cn2c(=O)c3ccccc3n(Cc3ccccc3)c2=O)cc1 | . | . | . | 73*
CCOC(=O)Cc1nnc(NC(=O)C(CC)Sc2nc(C)cc(C)n2)s1 (stereo not drawn) | . | . | 1.5 | .
Cc1cccc(NC(=S)N2CCCCC2C(N)=O)c1 (stereo not drawn) | 5 | 58* | 0 | 97
O=c1c(Cl)c[nH]n(-c2ccccc2)c1=O | 8 | 8 | -0.8 | 100
O=C(CCS(=O)(=O)c1ccccc1)N(Cc1cccnc1)c1nc2ccc(F)cc2s1 | . | . | . | 100
CC(NC(=O)c1ccco1)C(=O)OCc1cccc(C(F)(F)F)c1 (stereo not drawn) | 10 | 4 | -0.5 | 103
CCOc1cccc(C2c3[nH]c4ccccc4c3CCN2C(=O)c2ccccc2F)c1 (stereo not drawn) | . | . | . | 106
CC12COC3(C(=O)Nc4ccccc4)CC1CCC32C (stereo not drawn) | 58* | 0 | 0.05 | 100
Cc1cc2cc(CNC(=O)CC3CCCCC3)ccc2[nH]1 | . | . | -0.25 | .
O=C1CSC(N2CCOCC2)=N1 | 5 | -10 | -1.3 | 103
CCc1cc(C(=O)O)c(SSc2sc(CC)cc2C(=O)O)s1 | -19 | 102* | -0.45 | 76*
CC(C)n1c(=O)c2oc3ccccc3c2n(Cc2ccccc2F)c1=O | . | . | . | 105
CC(C)c1ccccc1NN | 11 | . | 0.75 | 79*
SMILES | MenB inh | MbtI inh | AID504770 | PV pol inh
N#Cc1cc2c([nH]c1=S)CCCC2 | -217 | 102* | -0.1 | 98
COC(=O)c1snc(-c2c(Cl)cccc2Cl)c1C(=O)OC | . | . | 1.1 | .
O=S(=O)(c1ccc(Cl)cc1)N(O)c1ccc(Cl)cc1 | 19 | 88* | -1.5 | 97
CC1(C)CC(C(CC#N)c2ccc(F)cc2)CCO1 (stereo not drawn) | . | 12 | -0.8 | .
Cc1cccc(NC(=O)c2nc(S(C)(=O)=O)ncc2Cl)c1 | . | . | . | 103
Cc1cc(C)c(C)c(S(=O)(=O)Nc2ccccc2C(=O)NCC(=O)NCc2ccco2)c1C | -37 | -34 | 0.95 | 103
COc1cc(NC(=O)C(F)(F)F)c(OC)cc1Br | 33* | -7 | -0.5 | 102
COC(=O)CSC1=C(C#N)C2(CCCCC2)C(c2nc(-c3ccccc3)cs2)C(N)=N1 (stereo not drawn) | . | . | 0.4 | .
COc1ccccc1CNC(=O)CCCN1C(=O)CCn2nc(-c3cn(C)c4ccccc34)cc21 | . | . | . | 104
COC(=O)CC1(O)c2ccccc2C(=O)N1Cc1ccccc1 (stereo not drawn) | . | . | -0.6 | .
CCc1cc(C(=O)O)c(NC(=O)c2ccc(Br)cc2)s1 | . | 46 | 0.55 | 101
Cc1ccc(S(=O)(=O)Nc2c(C#N)c3nc4ccccc4nc3n2Cc2ccccc2)cc1 | -33 | -22 | 0.25 | 73*
NS(=O)(=O)c1ccc(N2C(=O)CSC2=S)cc1 | -75 | 57* | -1.2 | 99
CC1=C(C)C(=O)C(NCc2ccco2)=CC1=O | -120 | 8 | -1.1 | 74*
NC(=O)c1sc(=S)n(-c2ccccc2)c1N | -17 | . | 0.15 | 91
CC(C)c1ccc(C=C2C(=O)NC(=O)NC2=O)cc1 | -7 | 6 | -2.3 | 77*
Cc1ccc(-n2ncc3c(NCC(C)C)ncnc32)c(C)c1 | . | . | . | 99
Cc1cc(C)c2cccnc2c1O | -11 | -7 | -2.4* | 101
CC1CCCCC1NC(=O)COC(=O)c1ccc(Cl)c(S(N)(=O)=O)c1 (stereo not drawn) | -1 | -3 | -3* | 105
